Assay [1] deals with Plasmodium falciparum Sir2 (PF13_0152, Sir2A). The experiment in a line: pfSir2 binders on small-molecule microarrays, primary screen, biochemical, small-molecule microarray, 635 nm fluorescence (AID 1098).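 Also: score merges spot fluorescence intensity with its signal-to-noise ratio.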 Particulars: small-molecule microarray binding, fluorescence 635 nm; higher = more signal.
Assay [2] is described as follows: small-molecule microarray binders of probe aDKK1, primary screen, biochemical, biotinylated probe, 635/667 nm fluorescence (AID 1099).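 Also: score merges 667nm spot fluorescence with signal to noise across triplicate slides; reference of the scale not given here.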 Particulars: higher = more signal.
A short description of assay [3]: small-molecule microarray binders of probe aCHRDL2, primary screen, biochemical, biotinylated probe, 635/667 nm fluorescence (AID 1100). Particulars: higher = more signal.
The nature of assay [4]: splicing luciferase reporter signal modulators, primary screen, spliceosome inhibition project, cell-based, HEK293, splice +/- reporter (AID 1101).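 Also: HEK293 cells carrying a splicing-competent luciferase reporter gene; test concentration not given here.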 Particulars: luminescence, 24 h, higher = more signal, called active from +8 up or from −8 down. On the technique in general: Reporter assays use an easily measured gene product as a stand-in for the process of interest.
The target in assay [5] is Fibroblast growth factor 10 (Homo sapiens) (UniProt O15520). Put plainly: FGF10 binders on small-molecule microarrays, primary screen, biochemical, small-molecule microarray, 635 nm fluorescence (AID 1102). Particulars: FGF10 binding, fluorescence 635 nm, higher = more signal.
Fibroblast growth factor 10 (Homo sapiens), sequence (O15520 whole entry, looked up): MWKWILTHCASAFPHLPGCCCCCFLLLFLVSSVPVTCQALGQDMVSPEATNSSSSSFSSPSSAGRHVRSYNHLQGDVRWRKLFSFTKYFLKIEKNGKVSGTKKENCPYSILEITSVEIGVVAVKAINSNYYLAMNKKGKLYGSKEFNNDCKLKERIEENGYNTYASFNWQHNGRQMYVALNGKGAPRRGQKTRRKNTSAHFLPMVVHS
For assay [6], the system named is glycogen synthase kinase-3 (GSK3A per assay name; protocol says GSK3B). Put plainly: GSK3 binders on small-molecule microarrays, primary screen, biochemical, small-molecule microarray, 635 nm fluorescence, GSK3A (AID 1103). Also: the record names both GSK3A and GSK3B. Particulars: small-molecule microarray binding, fluorescence 635 nm; higher = more signal.
Assay [7] concerns the target Epidermal growth factor receptor (Homo sapiens) (UniProt P00533). Put plainly: EGFR binders on small-molecule microarrays, primary screen, biochemical, small-molecule microarray, 635 nm fluorescence (AID 1104).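 Also: score merges 667 nm emission intensity with spot signal to noise over triplicate slides.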 The following applies: EGFR binding, higher = more signal.
Assay [8] addresses Follistatin-related protein 3 (Homo sapiens) (UniProt O95633). Put plainly: FSTL3 binders on small-molecule microarrays, primary screen, biochemical, small-molecule microarray, 635 nm fluorescence (AID 1105).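 Also: score merges emission near 667 nm and signal to noise per printed spot across three slides.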 The following applies: FSTL3 binding, higher = more signal.
Assay [9] has as its target Dickkopf-related protein 1 (Homo sapiens) (UniProt O94907). The experiment in a line: DKK1 binders on small-molecule microarrays, primary screen, biochemical, small-molecule microarray, 635 nm fluorescence scan (AID 1106).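 Also: score merges emission near 667 nm with signal to noise over three replicate slides.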 The following applies: DKK1 binding, higher = more signal.
Assay [10] has as its system Inhibin beta A chain (activin A). Put plainly: INHBA (activin A) binders on microarrays, primary screen, biochemical, small-molecule microarray, 635 nm fluorescence scan (AID 1107).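 Also: mouse activin A protein probed at 4.33 µg/mL on printed slides; score merges bound-protein fluorescence near 667 nm with spot signal-to-noise.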 The following applies: small-molecule microarray binding, higher = more signal.

Here are results for 16 compounds from PubChem BioAssay.

Activity calls are given as the source filed them.

Follistatin-related protein 3 (Homo sapiens), sequence (O95633 whole entry, looked up): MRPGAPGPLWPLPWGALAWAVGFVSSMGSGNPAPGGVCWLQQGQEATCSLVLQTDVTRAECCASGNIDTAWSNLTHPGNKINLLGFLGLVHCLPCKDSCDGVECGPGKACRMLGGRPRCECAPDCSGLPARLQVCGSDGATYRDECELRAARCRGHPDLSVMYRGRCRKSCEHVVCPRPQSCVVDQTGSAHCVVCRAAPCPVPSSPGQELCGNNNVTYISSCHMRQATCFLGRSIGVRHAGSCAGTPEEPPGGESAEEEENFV
Dickkopf-related protein 1 (Homo sapiens), sequence (O94907 whole entry, looked up): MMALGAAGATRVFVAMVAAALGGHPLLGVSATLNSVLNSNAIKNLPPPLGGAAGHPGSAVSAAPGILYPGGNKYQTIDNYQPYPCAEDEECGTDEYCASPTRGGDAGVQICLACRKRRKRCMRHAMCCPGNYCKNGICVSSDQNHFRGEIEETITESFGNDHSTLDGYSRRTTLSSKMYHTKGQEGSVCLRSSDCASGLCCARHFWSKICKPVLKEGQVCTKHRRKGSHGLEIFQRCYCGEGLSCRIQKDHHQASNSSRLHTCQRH
Epidermal growth factor receptor (Homo sapiens), sequence (P00533 whole entry, looked up): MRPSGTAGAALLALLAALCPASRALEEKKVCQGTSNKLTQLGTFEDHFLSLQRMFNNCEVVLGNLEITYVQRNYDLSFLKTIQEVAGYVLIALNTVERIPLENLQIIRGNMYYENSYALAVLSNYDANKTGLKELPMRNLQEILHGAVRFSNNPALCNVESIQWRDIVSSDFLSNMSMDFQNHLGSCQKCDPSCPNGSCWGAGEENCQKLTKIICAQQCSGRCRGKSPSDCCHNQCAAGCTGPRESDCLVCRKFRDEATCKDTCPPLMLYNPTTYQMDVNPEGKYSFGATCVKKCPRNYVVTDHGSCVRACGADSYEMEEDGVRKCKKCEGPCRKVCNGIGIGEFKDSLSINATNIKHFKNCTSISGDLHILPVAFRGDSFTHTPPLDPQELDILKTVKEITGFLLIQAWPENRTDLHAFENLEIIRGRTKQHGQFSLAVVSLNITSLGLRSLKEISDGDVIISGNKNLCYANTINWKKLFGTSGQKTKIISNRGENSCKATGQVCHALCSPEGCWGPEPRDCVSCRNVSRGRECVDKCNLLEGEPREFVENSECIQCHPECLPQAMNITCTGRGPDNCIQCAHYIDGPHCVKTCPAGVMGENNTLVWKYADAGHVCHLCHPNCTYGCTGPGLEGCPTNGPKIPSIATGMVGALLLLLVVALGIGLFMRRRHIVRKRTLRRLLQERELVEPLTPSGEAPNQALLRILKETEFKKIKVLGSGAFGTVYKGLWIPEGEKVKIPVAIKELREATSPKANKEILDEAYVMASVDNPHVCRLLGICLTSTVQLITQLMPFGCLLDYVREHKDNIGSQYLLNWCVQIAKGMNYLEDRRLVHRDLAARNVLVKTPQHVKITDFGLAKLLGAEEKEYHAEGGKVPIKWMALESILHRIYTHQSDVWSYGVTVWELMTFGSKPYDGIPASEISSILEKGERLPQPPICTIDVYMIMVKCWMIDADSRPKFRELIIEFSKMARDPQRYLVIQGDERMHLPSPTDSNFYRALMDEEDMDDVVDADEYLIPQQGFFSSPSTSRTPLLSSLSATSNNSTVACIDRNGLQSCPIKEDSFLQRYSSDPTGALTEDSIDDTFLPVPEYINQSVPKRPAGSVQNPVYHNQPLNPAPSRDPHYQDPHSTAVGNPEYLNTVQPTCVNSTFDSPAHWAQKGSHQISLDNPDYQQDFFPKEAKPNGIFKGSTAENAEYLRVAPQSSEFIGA

Take `C=C(/C(=C/C[C@H](OC(C)=O)c1ccc(CO)o1)c1cnc2ccccc2c1)C(C)C`: the composite z-score was 1.1 in assay [1]; -0.151 in assay [2]; -0.483 in assay [3]; 1.44 in assay [5]; 1.21 in assay [6]; 0.845 in assay [7]. The figures for the composite z-score in assay [8], in [9] and in [10] were 1.58, 0.643 and 1.52, respectively. Besides, in assay [4], the z-score was 0.652 (inactive).

Turning to `NC(=O)[C@@]1(Cc2ccccc2)COC(c2ccc(OCCCO)cc2)=N1`, the composite z-score in [1] is 0.0491; in assay [2] it was 0.618; in assay [3], 0.836; in assay [5], 0.594; in assay [6], -0.923; in [7] it was -0.377. In addition, the composite z-score in assay [8] was -0.807; in assay [9], -0.636; in assay [10], 0.663. Further, the z-score in assay [4] is 0.444 (inactive).

As for `CCOC(=O)C[C@H]1[C@H](OC(=O)Cc2ccc3c(c2)OCO3)[C@@H](NC(=O)c2ccc3ccccc3n2)c2cc(OCCCO)ccc2N1C(=O)c1ccc2ccccc2n1`, the composite z-score was 0.138 in [1]; 0.0134 in assay [2]; -0.0731 in assay [3]; 0.813 in assay [5]; 0.495 in [6]; 0.267 in [7]. The composite z-score in assay [8] stood at 0.492; in [9], 0.483; in assay [10], 0.265. Besides, in [4], the z-score is -1.63 (inactive).

As for `CCCCC[C@H]1OC[C@@]23C=C(Br)[C@@H](CC12)[C@@]1(CO1)C3=O` (stereo not given in full), the composite z-score was -0.501 in assay [1]; -0.323 in [2]; -0.515 in assay [3]; 0.106 in assay [5]; -0.0067 in [6]; 0.0985 in assay [7]. Besides, the figures for the composite z-score in assay [8], in [9] and in [10] were -0.0915, 0.103 and 0.0936, respectively. Also, in assay [4], the z-score is 0.424 (inactive).

Consider `COC(=O)C(CC#Cc1ccc2c(c1)[C@]1(C(=O)N2)[C@H](c2ccc(O)cc2)N2[C@H](c3ccccc3)[C@H](c3ccccc3)OC(=O)[C@H]2[C@@H]1C(=O)NC[C@H](O)c1ccccc1)C(=O)OC`, for which the composite z-score in [1] was -0.282; in assay [2] it was 0.6; in assay [3], 0.405; in assay [5], 0.986; in assay [6], 1.11; in [7], 0.588. Moreover, the composite z-score was determined as 0.523 in assay [8], 0.432 in assay [9] and 0.335 in [10]. For the same compound, in [4], the z-score is 0.0183 (inactive).

`[N-]=[N+]=NCc1ccccc1[C@@H]1OC(c2ccc(OCCCO)cc2)=N[C@]1(CCS(=O)(=O)c1ccccc1)C(=O)O`: the composite z-score is 0.654 in [1]; 0.79 in [2]; 0.95 in [3]; 0.559 in [5]; -0.0623 in assay [6]; -0.231 in assay [7]. In addition, the composite z-score was -0.337 in [8], -0.713 in assay [9] and 1 in [10]. Also, the z-score in assay [4] is -0.551 (inactive).

Take `O=C1C2C=CC(C(O)c3cccc(O)c3)N(Nc3ccc([N+](=O)[O-])cc3)C2C(=O)N1c1ccccc1` (stereo not given): the composite z-score in assay [1] is 0.367; in [2] it was 0.158; in assay [3], 0.451; in [5], 1.07; in assay [6], 0.672; in [7] it was 0.254. In addition, the results for the composite z-score in [8], in [9] and in assay [10] were 0.444, 0.239 and 0.199, respectively. Also, in [4], the z-score was 0.663 (inactive).

With `CN1C(=O)C2C=CC(C(O)c3cccn3C)N(Nc3ccc([N+](=O)[O-])cc3[N+](=O)[O-])C2C1=O` (stereo not given), the composite z-score was 0.0859 in assay [1]; 0.821 in assay [2]; 0.897 in [3]; 0.219 in assay [5]; -0.269 in assay [6]; -0.157 in assay [7]. The composite z-score in [8] was -0.0164; in assay [9] it was -0.31; in assay [10], 1.12. In addition, the z-score in assay [4] is 1.15 (inactive).

Turning to `CCCCCN1CC=CC23O[C@@H]4C=CCCOC(=O)C4[C@H]2C(=O)N(CCCCCCO)[C@@H]3C1=O` (stereo not given in full), the composite z-score is 0.788 in assay [1]; -0.467 in assay [2]; -0.272 in assay [3]; 0.0027 in assay [5]; -0.284 in [6]; -0.547 in assay [7]. Also, the values for the composite z-score in [8], in [9] and in assay [10] were -1.01, -0.69 and -0.206, respectively. The z-score in assay [4] is 2.61 (inactive).

As for `Cc1ccc(F)cc1S(=O)(=O)N[C@@H]1CCN(Cc2ccc(Br)cc2)C1`, the composite z-score was 0.0002 in [1]; -0.16 in assay [2]; -0.418 in [3]; 0.69 in assay [5]; -0.751 in assay [6]; 0.529 in assay [7]. Also, the composite z-score came to 0.752 in assay [8], 0.677 in [9] and 0.359 in assay [10]. In addition, the z-score in [4] is -1.12 (inactive).

Consider `CCOC(=O)C[C@H]1[C@H](OC(=O)Cc2ccc3c(c2)OCO3)[C@@H](NC(=O)C2CCCCC2)c2cc(OCCCO)ccc2N1C(=O)c1ccccc1`, for which the composite z-score was 0.0882 in assay [1]; -0.173 in [2]; -0.265 in [3]; 0.27 in assay [5]; -0.0848 in [6]; 0.073 in assay [7]. In addition, the composite z-score is 0.145 in assay [8], 0.351 in assay [9] and 0.193 in assay [10]. Moreover, the z-score in assay [4] was -0.664 (inactive).

As to `COc1cc(NN2C(C(O)c3ccc(N(C)C)cc3)C=CC3C(=O)N(c4ccccc4)C(=O)C32)cc(OC)c1OC` (stereo not given), the composite z-score in assay [1] is 0.101; in assay [2], 1.16; in assay [3], 1.13; in [5], 0.513; in [6] it was 0.765; in assay [7] it was -0.038. Further, the results for the composite z-score in assay [8], in assay [9] and in assay [10] were 0.455, -0.335 and 1.67, respectively. For the same compound, in assay [4], the z-score is -0.859 (inactive).

With `CCC#CCN(Cc1ccccc1Br)[C@H](/C=C/C1CC1)[C@@H](O)Cc1ccccc1`, the composite z-score in [1] is -0.306; in assay [2], 0.0547; in [3] it was 0.952; in assay [5] it was -0.924; in [6] it was -0.0916; in assay [7] it was -1.03. For the same compound, the composite z-score in assay [8] is -0.583; in assay [9] it was -0.642; in [10], 0.384. Further, in assay [4], the z-score is -0.739 (inactive).

In the case of `[N-]=[N+]=Nc1ccccc1C[C@@]1(C(N)=O)N=C(c2ccc(OCCCO)cc2)O[C@@H]1c1ccccc1N=[N+]=[N-]`, the composite z-score in assay [1] is 0.749; in [2] it was 1.14; in [3], 0.974; in [5], -0.24; in [6], 0.385; in assay [7] it was 0.181. In addition, the composite z-score in [8] was -0.199; in assay [9] it was -0.459; in assay [10], 1.46. Also, the z-score in assay [4] was -1.36 (inactive).

With `COCCOC(=O)N1C(=O)[C@@]2(c3cc(C#CCCO)ccc31)[C@H](C(=O)Nc1nc3ccccc3s1)[C@H]1C(=O)O[C@H](c3ccccc3)[C@H](c3ccccc3)N1[C@@H]2c1ccc(O)cc1`, the composite z-score turned out to be 0.972 in [1]; 0.513 in assay [2]; 0.355 in [3]; 1.16 in [5]; 1.34 in assay [6]; 0.989 in [7]. Also, the composite z-score in [8] amounted to 1.43; in assay [9], 0.957; in assay [10] it was 0.211. The z-score in assay [4] is -0.221 (inactive).

As for `C=CCNC(=O)[C@@H]1[C@H]2C(=O)O[C@H](c3ccccc3)[C@H](c3ccccc3)N2[C@H](c2ccccc2OCCO)[C@@]12C(=O)Nc1ccc(C#CCCO)cc12`, the composite z-score was 0.124 in assay [1]; -0.332 in assay [2]; 0.178 in assay [3]; 0.95 in [5]; 0.773 in assay [6]; 0.954 in assay [7]. The composite z-score in assay [8] amounted to 1.04; in assay [9], 1.49; in assay [10], 0.65. Further, the z-score in [4] is -1.06 (inactive).
